# Results: PubChem BioAssay AID1259422 (The Scripps Research Institute Molecular Screening Center, 2018)
# Hit rate of the full screen: of about 640,000 compounds, about 9,300 (1.5%) were called active. The entries come from a sample that favours actives as a whole. Values without a mark were called inactive. Cut-off read from the data, not from the text of the source: active = inhibition above about 32%; inactive = the rest.
# Test: TEAD-YAP interaction inhibition, primary screen, TEAD-YAP interaction inhibitor project, luminescence, HEK-TIYL cells (AID 1259422);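 note: 0% = median of test compound wells and 100% = reference inhibitor wells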
# Details: TEAD-Gal4/YAP UAS-luciferase luminescence, at 9.12 µM, active compounds read high
row,SMILES,inhibition
1,Cc1ncn(-c2ccc(Nc3ncc(-c4cnn(C)c4)c(-c4cnn(C)c4)n3)cc2)n1,-5.05%
2,Cc1ccc2c(c1)NC(=O)C(CC(=O)NCCN(C)C1CCCCC1)O2 (centres undefined),-13.3%
3,COCCNC(=O)c1sc2nc(C)nc(N3CCCCC3)c2c1C,8.3%
4,O=C(COC(=O)c1cc(-c2ccccc2)nc2ccccc12)c1ccccc1,-10%
5,FC(F)Oc1ccc(-c2csc(=Nc3cccnc3)n2C2CC2)cc1,50.1% (active)
6,O=C(N/N=C/c1ccc([N+](=O)[O-])o1)c1cc(Cl)ccc1O,2.15%
7,N=C1C(c2nc3ccccc3s2)=C(O)CN1c1cccc(F)c1,31.9% (active)
8,O=C(Nc1ccc2ccccc2c1)c1ccc2c(c1)C(=O)N(N1C(=O)c3ccccc3C1=O)C2=O,2.19%
9,COc1ccc(C2C(C#N)=C(N)Oc3cc(C)n(Cc4ccco4)c(=O)c32)c(OC)c1 (centres undefined),6.86%
10,COc1ccc(C2CC(=O)C3=C(C2)Nc2ccccc2NC3c2cccc(Cl)c2)cc1 (centres undefined),1.54%
11,CCN(c1cccc(C)c1)S(=O)(=O)c1cc(C(=O)Nc2ccc(Oc3ccccc3)cc2)ccc1F,35.4% (active)
12,COc1ccc(/C=N/Nc2ncnc3nc[nH]c23)cc1OC,-5.99%
13,COc1ccccc1NC1=NC(c2ccc(Cl)cc2)N=C(N)N1 (centres undefined),40.4% (active)
14,Cc1cc(C)nc(NC(N)=NCCC(C)C)n1,6.21%
15,COCCNC(=O)Cn1cnc2c(nnn2-c2ccc(Cl)cc2)c1=O,2.42%
16,CC1CCc2sc(NC(=O)c3ccccc3F)c(C#N)c2C1 (centres undefined),-31.8%
17,O=C1CCCN1CCCNc1nc(Nc2ccc(-n3ccnc3)cc2)nc2c1ncn2CCN1CCCC1=O,4.85%
18,COc1cc(C(=O)Oc2ccccc2Cl)cc(OC)c1OC,0.19%
19,O=C(Nc1nc(-c2ccc3ccccc3c2)cs1)c1cc(-c2ccc(Br)cc2)nc2ccccc12,-0.33%
20,COc1ccccc1NC(=O)N1CCC2(CC1)OCc1cc(SC)cc(C)c1O2,1.69%
21,CCCOc1ccc2cc(-c3csc(N)n3)c(=O)oc2c1,59.4% (active)
22,COc1ccc(C(=O)NCC(=O)NNc2ncnc(N)c2[N+](=O)[O-])c(OC)c1,11.1%
23,Cc1ccc(-c2nc(CSCC(=O)N3CCC(C(N)=O)CC3)c(C)o2)cc1,10.6%
24,Cc1ccc(C(=O)C[n+]2cc(-c3ccccc3)n3c2CCCCC3)cc1,38.8% (active)

row,SMILES,inhibition
1,c1cc(-c2ocnc2-c2ncco2)cc(Nc2ccc(N3CCOCC3)cc2)n1,38.6% (active)
2,CC(C)(C)NCC(O)COc1c(Br)ccc2c1sc1nc3n(c(=O)c12)CCCCC3 (centres undefined),-32.7%
3,c1ccc(Cn2nnc3c(N4CCCCC4)ncnc32)cc1,-2.04%
4,O=C(CSc1nc2ccccc2s1)N1N=CCC1c1ccccc1 (centres undefined),51.5% (active)
5,Clc1ccc(CN2CCC[C@H]2c2nc3ccc(-c4ccncc4)cc3[nH]2)cc1,-0.35%
6,CCOc1ccc2nc(NC(=O)C3CC3)sc2c1,-49.8%
7,Cc1cc(C)nc(NS(=O)(=O)c2ccc(NC(=O)/C=C/c3ccc(F)cc3)cc2)n1,-8.5%
8,Cc1ccc(C(=O)Nc2nccs2)cc1C,-7.57%
9,O=C1C(Nc2ccc(O)cc2)=C(n2nnc3ccccc32)C(=O)c2ccccc21,27.1%
10,CC(C)(C)NC(=O)c1cnn2c(C(F)(F)F)cc(-c3ccc(F)cc3)nc12,6.73%
11,CC(C(=O)O)c1ccc(NC(=O)OC(C)(C)C)cc1 (centres undefined),32.1% (active)
12,C=CCN1C(=S)NC2CC1(C)Oc1c(OC)cccc12 (centres undefined),2.23%
13,O=C(Nc1ccc(Oc2ccc3ccccc3c2Cl)c(Cl)c1)c1cc2cc(Cl)ccc2oc1=O,5.28%
14,Cc1ccc(C(NC(=O)Cc2ccccc2)c2ccc3cccnc3c2O)cc1 (centres undefined),82.5% (active)
15,CCOC(=O)c1nnn(CC(=O)Nc2cccc(C)c2)c1C(=O)OCC,-6.24%
16,Cc1cc(C)cc(N2C(=O)N(c3cccc(Cl)c3)C3CS(=O)(=O)CC32)c1 (centres undefined),-20.4%
17,O=C(NC1CC1)c1cccc(N2CCc3ccccc3C2)n1,-13.8%
18,COc1ccc(CC(=O)Nc2nnc(SCC(=O)Nc3nnc(C)s3)s2)cc1,12.5%
19,C=CCNC(=O)C1CCCN1S(=O)(=O)c1ccc(Cl)cc1 (centres undefined),57.2% (active)
20,COc1ccc(NC(=S)NNS(=O)(=O)c2ccc(NC(C)=O)cc2)cc1,43.9% (active)
21,O=C(N/N=C/c1ccco1)c1cccc(F)c1,-63.8%
22,CCOC(=O)c1c(NC(=O)CSc2nnc(CNC(=O)c3cccs3)n2-c2ccccc2OC)sc2c1CCCCC2,11.5%
23,Cn1c(-c2ccco2)nc2cc3ccccc3cc21,90.5% (active)
24,COc1ccc(C(=O)Nc2nc(C)cs2)c(OC)n1,89.4% (active)

row,SMILES,inhibition
1,CCN(CC)CCCNCc1ccc(F)cc1Cl,-3.24%
2,COc1ccc(-c2c(C)nn3c(NCCO)c4c(nc23)CCCC4)cc1,0.55%
3,CCOc1cccc2sc(N3CCOCC3)nc12,-1.73%
4,COc1cccc(/C=N/Nc2ncnc3nc[nH]c23)c1OC,37.2% (active)
5,CCOc1ccc(N(C)S(=O)(=O)c2ccc3[nH]cc(C(=O)NCc4cccnc4)c(=O)c3c2)cc1,3.1%
6,CCC(C)c1ccccc1NC(=O)C(C)Cl (centres undefined),-3.45%
7,Cc1ccc(Oc2ccc(NC(=O)c3ccc(Br)c([N+](=O)[O-])c3)cc2)cc1,20.9%
8,COc1ccc(-c2nc3ncnc(NCCN4CCOCC4)c3[nH]2)cc1,-0.6%
9,CC1CCc2sc(NC(=O)Cc3cccc4ccccc34)c(C#N)c2C1 (centres undefined),2.89%
10,Nc1nonc1-c1nc2ccccc2n1CC(=O)N/N=C\c1cccc(F)c1,10.8%
11,CC1CCc2c(sc(NC(=O)c3cc4ccccc4oc3=O)c2C#N)C1 (centres undefined),11.2%
12,Cn1c(SCC(=O)c2ccc([N+](=O)[O-])cc2)nnc1C(F)(F)F,4.67%
13,C/C(CC(=O)NC1CCCC1)=N\NC(=O)COc1cccc(C)c1,-8.3%
14,CCc1ccc(N/C(SCc2cccc([N+](=O)[O-])c2)=C(/C#N)C(=O)NCc2ccco2)cc1,-0.35%
15,COc1ccccc1N1CCN(C(=O)CSCc2ccccc2C)CC1,-42.5%
16,CCOc1ccccc1-n1c(=S)sc2c(=O)n(-c3ccccc3C)c(SCC#N)nc21,-7.3%
17,O=C1CCC(=O)N1c1ccc(-c2nc3scc(-c4cccs4)c3c(=O)o2)cc1,-7.68%
18,COc1cc(Nc2nc(Nc3nccc4ccccc34)nc3c2ncn3-c2ccsc2)cc(OC)c1OC,12.9%
19,COc1cc(/C=C2/SC(=S)N(CC(=O)O)C2=O)cc2c1OCO2,2.97%
20,COc1ccc(OC(C)C(=O)Nc2ccc3ccccc3c2)cc1 (centres undefined),39.1% (active)
21,COc1cc(Br)cc(/C=N/NC(=O)c2cc(-c3ccccc3)n[nH]2)c1O,15.7%
22,COc1ccc(C2CC(=O)C3=C(C2)Nc2ccccc2NC3c2cc3c(cc2[N+](=O)[O-])OCO3)cc1 (centres undefined),-38.4%
23,c1cnc(Nc2nc(Nc3ccc(N4CCOCC4)cc3)c3ncn(-c4ccsc4)c3n2)nc1,51.1% (active)
24,COc1ccc(S(=O)(=O)NCCN)cc1,4.56%

row,SMILES,inhibition
1,CC(C)(C)c1ccc(NC(=O)CSc2cccc[n+]2[O-])cc1,-49.2%
2,COc1ccc(-n2nc(C(=O)N3CCN(C)CC3)c3ccccc3c2=O)c(OC)c1,3.03%
3,CCC(=O)Nc1ccc(NC(=O)COc2ccc(Br)cc2)cc1C,0.24%
4,Oc1c(C(Nc2ccccn2)c2ccc(OC(F)F)cc2)ccc2cccnc12 (centres undefined),70.2% (active)
5,O=C1N[C@H](Cc2ccc(O)cc2)C(=O)N2CCN(C(=O)Oc3ccc(Cl)cc3)C[C@H]12,-0.03%
6,Cc1ccc(OCC(=O)Nc2ccc(-c3nc4cc(C(C)C)ccc4o3)cc2)cc1,20.8%
7,O=C1c2cccnc2C(=O)N1CNc1ccccc1,2.66%
8,Cn1cc(-c2cc(Nc3ccc(-n4cnc(N5CCC(O)CC5)n4)cc3)ncc2Cl)cn1,0.35%
9,CCOc1cc2c(cc1OCC)C(c1cc(OC)ccc1F)NCC2 (centres undefined),4.41%
10,CCOC(=CNc1ccc2nsnc2c1)OCC,-2.05%
11,COc1ccc(Nc2nc(N3CCCC3)nc(N3CCCC3)n2)cc1,1.54%
12,CC(C)CC(C(=O)N1CCOCCN(C(=O)C(CC(C)C)N2C(=O)c3ccccc3C2=O)CCOCC1)N1C(=O)c2ccccc2C1=O (centres undefined),-2.73%
13,O=C(Nc1ccccc1Br)c1ccc(Cl)c([N+](=O)[O-])c1,-1.84%
14,Cc1ncc(-c2ccc(F)cc2)c(C2CCCN(CCO)C2)n1 (centres undefined),-9.4%
15,NC(=O)c1ccc(-c2nccc(NC3CCN(Cc4ccccc4)CC3)n2)cc1,-1.25%
16,O=c1cc(Nc2ccc(Br)cc2)c2ccccc2o1,0.69%
17,Nc1cccc(-c2nc(NCCO)c3ncn(-c4ccccc4)c3n2)c1,31.7%
18,CC(=O)C(C(C)=O)c1cc(Nc2ccc(C)cc2)c2c3c(onc13)-c1ccccc1C2=O,3.02%
19,CCCOc1ccc(/C(O)=C2/C(=O)C(=O)N(CCN3CCOCC3)C2c2ccc(F)cc2)cc1C (centres undefined),-9.41%
20,Cc1cc(NCc2ccccc2)nc(N2CCN(Cc3ccc4c(c3)OCO4)CC2)n1,3.95%
21,Cc1ccc(-c2nc(CSCC(=O)NC3CCN(Cc4ccccc4)CC3)c(C)o2)cc1,33.9% (active)
22,COc1cccc(/C=N/NC(=O)CNc2cccc(C)c2)c1O,13.4%
